Epigenetic mod – epigenetic modulators derepressing GFP locus in mouse cells. mouse C127i GFP locus derepression, cytometry, 30 h. Potency, µM (top dose mostly 46.1 µM), without a hit: at the top dose GFP derepression (activation). actives 0.09% (n = 68,000). AID 597; also: % of control where 0% means no effect
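Read-out is the number of GFP-positive cells, scored as fluorescent objects 20 to 120 um wide, reflecting derepression of a silenced CMV-GFP reporter in murine C127i cells after 30 h compound exposure at 37 C.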
Imprint erasure – inducers of genomic imprint erasure in mouse ES cells; actives 0.02% (n = 110,000); Potency, µM (doses to about 60.7 µM), inactives show at the top dose activity change, positive = activation, usual class: activators; mouse ES Peg3-LacZ reporter, beta-gal luminescence, 40 h; AID 1948; also: potency is read from the fitted curve at half-maximal effect
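Gelatin-coated wells received 300 freshly trypsinized female ES cells with a Peg3LacZ-Neo reporter on the maternal allele, then incubated 40 hours at 37C. BetaGlo was added for 5 minutes at room temperature before a single luminescence read.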
p53ts 39C kill – p53ts cell cytotoxicity, nonpermissive temperature; H1299-p53A138V viability at 39C, ATP luminescence, 24 h; Potency, µM (titrated, usually from 46.1 µM), for the others: at the top dose activity change, negative = cell killing, actives largely listed as cytotoxic; actives 1.5% (n = 130,000); also: potency is read from the fitted curve at half-maximal effect; % is scaled to controls: 0 for no effect and ±100 for the full control effect; nearly all actives have a fitted effect of over 55% in size
p53ts 32C tox – kills p53ts cells at the permissive temperature | H1299-p53A138V at 32C, ATP luminescence viability, 24 h | Potency, µM (top dose mostly 46.1 µM), for inactives: at the top dose activity change, negative = cytotoxicity, most hits filed as cytotoxic | actives 0.93% (n = 130,000) | AID 924;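 also: potency is read from the fitted curve at half-maximal effect; 0% = DMSO and -100% = full killing by reference compound; nearly all actives have a fitted effect of over 55% in size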
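Cells: H1299 p53ts (A138V), 600/well, pre-incubated 16–30 h at 37C. Cpd up to 46 uM, 24 h, 32C. Readout: ATPlite luminescence, 20 min RT. Normalization: DMSO vs tamoxifen 100 uM. AC50 by Hill equation.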
UbGFP stabilizer – ubiquitin-GFP accumulation via proteasome inhibition; 67,000 tested, under 10 active; Ubiquitin-GFP reporter cells, proteasome inhibition, GFP fluorescence; response scale: untreated = 0%, 10 µM MG-132 = 100%; Potency, µM (doses to about 45.9 µM), inactives show at the highest dose activation (GFP accumulation), usual class: activators; active = well fitted activation curve with a large enough effect, not every such curve was filed as active; inconclusive = small, poorly fitted or top-dose-only effect, or another doubt; inactive = no such curve, though single readings can be large or run the other way; also: potency is read from the fitted curve at half-maximal effect
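U2OS cells stably expressing ubiquitin(G76V)-GFP, seeded overnight in 0.5% FBS medium, were exposed to compounds (qHTS, 46 uM to 2.9 nM) for 4 hr at 37 °C. GFP-positive cells were counted by laser cytometry (488 ex/515 em), normalized between basal and 10 uM MG-132.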
HBB splicing – alters splicing of the hemoglobin beta chain; HBB splicing reporter cell assay, activation; EGFP reporter with mutant IVS2-654 intron; response scale: normalised to 500 nM splice-correcting PNA; actives 0.06% (n = 65,000); Potency, µM (doses to about 46.1 µM), for inactives: at the top dose activation, most hits filed as activators; AID 925; also: potency is read from the fitted curve at half-maximal effect; 0% is about no effect
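HeLa cells stably expressing EGFP interrupted by mutant beta-globin intron 2 (IVS2-654), 500/well in 2% FCS. Treated with compound for 2 days at 37C. Splicing correction scored as total well GFP intensity (488 nm excitation, 500-520 nm emission); 500 nM antisense PNA served as control.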
* marks the source's active call; other numbers are inactive results; ? = inconclusive; / = no result shown; ! = not active in a repeat; [ ] = dose if it differs, or a comment. This is a sample that favours compounds with a hit; in the whole collection about 1.6% have one here. Unless noted, calls follow the shape of the dose curve; as a rule, active = well fitted curve in the direction sought with a large enough effect; inconclusive = small, poorly fitted or top-dose-only effect, or another doubt; inactive = no such curve, though single readings can be large; an effect the other way counts as inactive or inconclusive.

SMILES	Epigenetic mod	Imprint erasure	p53ts 39C kill	p53ts 32C tox	UbGFP stabilizer	HBB splicing
Cc1ccc(Sc2ccc(N3CCC(C(=O)Nc4cc(C)cc(C)c4)CC3)nn2)cc1	/	-1%[10.9 µM]	13µM*	?	/	/
COc1ccc(CNC(=O)C(C#N)c2nc3ccccc3nc2N2CCN(C)CC2)cc1 (stereo unspecified)	3%	-11%	-6%	9%	6%	-1%
O=C(CSc1nnc2[nH]c(=O)cc(-c3ccccc3)n12)Nc1ccc(F)cc1F	/	4%[10.9 µM]	3.2µM*	?	/	/
COc1cc(C(=O)Nc2cccc(-c3nc4cc(C)ccc4o3)c2)cc(OC)c1OC	/	/	-27%	-25%	/	/
N#Cc1cc(C(=O)c2ccccc2OCC(=O)Nc2ccccc2)cn(C2CCCCC2)c1=O	/	/	2%	-2%	/	/
COC(=O)c1cc(NS(=O)(=O)c2cc(Br)cc3c2N(C(C)=O)CC3)cc(C(=O)OC)c1	/	-13%[10.9 µM]	3%	0%	/	/
CC1CCc2nc(NC(=O)Cc3ccc(Cl)cc3)sc2C1 (stereo unspecified)	/	-4%[10.9 µM]	-5%	30%	/	/
Cc1ccc(NS(=O)(=O)c2ccc3nc(-c4ccccc4)[nH]c3c2)cc1Cl	/	-15%[10.9 µM]	13µM*	?	/	/
O=C(Nc1ccc(CN2CCOCC2)cc1)c1cc2ccccc2o1	0%	-3%	10µM*	10µM*	11%	-3%
COC(=O)c1c(SCC(=O)Nc2ccccc2OC)[nH]c2ccccc2c1=O	/	7%[10.9 µM]	?	-24%	/	/
CCN1CCN(Cc2ccc(NC(=O)Nc3ccccc3Cl)cc2)CC1	/	-16%	7.9µM*	10µM*	3%	-2%
CCS(=O)(=O)c1ncc(Cl)c(C(=O)N(Cc2ccccc2)c2ccc(OC)cc2)n1	/	-39%[10.9 µM]	5µM*	20µM*	/	/
COc1ccc(OC)c(NC(=O)c2nc(S(=O)(=O)Cc3ccc(F)cc3)ncc2Cl)c1	/	-35%[10.9 µM]	10µM*	?	/	/
C=C1C(=O)O[C@@H]2[C@@H]1CC/C(C)=C\CC[C@@]1(C)O[C@H]21	-1%[20.6 µM]	-38%[16.8 µM]	6.3µM*!	6.3µM*!	-2%[20.5 µM]	0%[20.6 µM]
C=CS(=O)(=O)c1ccc(Oc2ccc(S(=O)(=O)C=C)cc2)cc1	0%	-23%	10µM*	-84%	1%	/
O=C(CSc1nnc(NC(=O)NC2CCCCC2)s1)Nc1ccccc1F	/	7%[10.9 µM]	10µM*	10µM*	/	/
CCCCN(CC)C(=O)c1nn(C)c2c1CSc1ccccc1-2	/	16%[10.9 µM]	20%	?	/	/
O=C(NC1=NCCS1)c1csc2ccccc12	/	/	?	13µM*	/	/
CN(C)c1ccc(-c2nc(-n3ccnc3)c3ccccc3n2)cc1	-5%[9.22 µM]	-79%	13µM*	10µM*	-8%	3%
CCOC(=O)c1sc2nc(C)cc(C)c2c1N	/	/	-17%	-12%	/	/
CCN(CC)c1ccc2cc(-c3nnc(-c4ccncc4)o3)c(=O)oc2c1	2µM*	/	/	/	/	/
N#C/C(=C\c1ccc(Sc2ccc(Cl)cc2)o1)c1nc2ccccc2[nH]1	/	/	1%	/	/	/
COc1ccc(Nc2ccc3c(c2)=NC2(CCCCC2)[N+]=3[O-])cc1	-2%	-30%	6.3µM*	5µM*	-15%	-1%[9.22 µM]
CCCCCCCCNC(C)C(O)c1ccc(SC(C)C)cc1 (stereo unspecified)	0%[20.6 µM]	-48%	20µM*	?	/	/
CCc1nnc(SCc2ccc(F)cc2Cl)c2cc3sccc3n12	/	-13%[10.9 µM]	7%	3%	/	/
Cc1cccc(C)c1OCCn1c(CCNC(=O)C2CCCCC2)nc2ccccc21	/	-6%[10.9 µM]	?	17%	/	/
O=C1C2C=CC=CC2=NC(=S)N1CCN1CCC(=C(c2ccc(F)cc2)c2ccc(F)cc2)CC1 (stereo unspecified)	/	-22%	/	/	/	/
COc1ccc(NC(=O)Nc2nnc(N(CC(C)C)CC(C)C)s2)c(OC)c1	/	-11%[10.9 µM]	-7%	-13%	/	/

Screening results as filed in PubChem BioAssay.
